These results are taken from PubChem BioAssay (NCI).

The nature of experiment [1]: NCI Yeast Anticancer Drug Screen. Data for the rad50 strain (AID 155).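 Note: 0% = growth of vehicle-only cultures of the same strain.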 The conditions noted are these: S. cerevisiae rad50 strain growth inhibition, stronger effect = higher value. An outline of the steps:
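Growth of the mutant yeast was measured after compound exposure and referenced to vehicle-treated cultures.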

Experiment [2] is described as follows: NCI Yeast Anticancer Drug Screen. Data for the mec2-1 strain (AID 157). Conditions: S. cerevisiae mec2-1 strain, stronger effect = higher value. Put shortly:
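Mutant yeast (mec2-1) grown with compound; growth inhibition relative to vehicle control reported.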

A short description of experiment [3]: NCI Yeast Anticancer Drug Screen. Data for the sgs1 mgt1 strain (AID 161).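 Note: 0% = growth of cultures given vehicle only.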 Conditions: S. cerevisiae sgs1 mgt1 strain, stronger effect = higher value. Put shortly:
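Compounds are added to genetically altered yeast, and growth is compared with cultures given vehicle alone to give percent inhibition.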

Experiment [4] is described as follows: NCI Yeast Anticancer Drug Screen. Data for the cln2 rad14 strain (AID 165).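 Note: 0% = growth equal to vehicle treated cultures.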 The conditions noted are these: S. cerevisiae cln2 rad14 strain, stronger effect = higher value. Put shortly:
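Readout is yeast growth inhibition versus vehicle-treated controls, using a strain with cln2 and rad14 alterations exposed to compound.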

The nature of experiment [5]: NCI Yeast Anticancer Drug Screen. Data for the bub3 strain (AID 167). Conditions: S. cerevisiae bub3 mutant strain, stronger effect = higher value. Put shortly: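 Whole-cell yeast assay. The mutant strain was incubated with compounds, and growth inhibition was determined by comparison with vehicle-treated cells.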
Experiment [6] can be described thus: NCI Yeast Anticancer Drug Screen. Data for the mlh1 rad18 strain (AID 175). Conditions: S. cerevisiae mlh1 rad18 strain growth inhibition, stronger effect = higher value. Put shortly: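 Genetically defined yeast (DNA repair-deficient) exposed to compounds; growth inhibition determined relative to vehicle.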
[7] abbreviates: at 5.0 µM (retest, dose inferred, filed as 0.5).
Where [8] appears, read: at 50.0 µM (retest, dose inferred, filed as 5.0).

Where “and” joins values, the source holds several entries; their conditions need not be identical. Equal values may be shown once. Compounds without any hit were thinned out: in the full panel of roughly 79,000, 15% have a hit. Some structures have more than one record in an assay (separate samples or runs), and their calls can disagree. Calls of active or inactive are those of the source. Cut-off read from the data, not from the text of the source: active = growth inhibition above about 70%; inactive = the rest.

Take `Cc1c(Cl)cccc1NC(=O)CC1Sc2ccccc2NC1=O` (stereo unspecified): the growth inhibition in experiment [1] (setting [7]) is 23% (inactive); in experiment [1] (setting [8]), 83% (active); in experiment [1] (at 50.0 µM), -1.35% (inactive) and 51.1% (inactive); in experiment [2] (setting [7]), -7% (inactive); in experiment [2] (setting [8]) it was 52% (inactive); in experiment [2] (at 50.0 µM), -6.7% (inactive) and 44.2% (inactive). In addition, the growth inhibition was 2% (inactive) in experiment [3] (setting [7]); 38% (inactive) in experiment [3] (setting [8]); -22.2% (inactive) and 55% (inactive) in experiment [3] (at 50.0 µM); 8% (inactive) in experiment [4] (setting [7]); 49% (inactive) in experiment [4] (setting [8]); -1.1% (inactive) and 27.8% (inactive) in experiment [4] (at 50.0 µM). In addition, the growth inhibition in experiment [5] (setting [7]) was 4% (inactive); in experiment [5] (setting [8]), 83% (active); in experiment [5] (at 50.0 µM), 1.6% (inactive) and 49.8% (inactive); in experiment [6] (setting [7]), -1% (inactive); in experiment [6] (setting [8]), 77% (active); in experiment [6] (at 50.0 µM), 6.5% (inactive) and 83% (active).
On to `O=C(/C=C/c1ccccn1)c1ccccc1`, for which the growth inhibition in experiment [1] (setting [7]) is 4% (inactive); in experiment [1] (setting [8]), 59% (inactive); in experiment [1] (at 50.0 µM), 9.35% (inactive) and 16.2% (inactive); in experiment [2] (setting [7]) it was -13% (inactive); in experiment [2] (setting [8]), 28% (inactive); in experiment [2] (at 50.0 µM) it was 40% (inactive) and 16.4% (inactive). Moreover, the growth inhibition in experiment [3] (setting [7]) was -1% (inactive); in experiment [3] (setting [8]), 56% (inactive); in experiment [3] (at 50.0 µM), 44.7% (inactive) and 24.4% (inactive); in experiment [4] (setting [7]) it was 5% (inactive); in experiment [4] (setting [8]), 11% (inactive); in experiment [4] (at 50.0 µM), 7.2% (inactive) and 26.9% (inactive). Besides, the growth inhibition in experiment [5] (setting [7]) is -5% (inactive); in experiment [5] (setting [8]) it was 23% (inactive); in experiment [5] (at 50.0 µM) it was 47.2% (inactive) and 39.9% (inactive); in experiment [6] (setting [7]), -1% (inactive); in experiment [6] (setting [8]), 29% (inactive); in experiment [6] (at 50.0 µM), 80.7% (active) and 21.1% (inactive).
As to `C=C1C(=O)OC2C[C@@]3(C)CCC[C@H](C)C3=CC12` (stereo partly specified) (tested in a mixture with another compound), the growth inhibition was 15% (inactive) in experiment [1] (setting [7]); 97% (active) in experiment [1] (setting [8]); 85.2% (active) in experiment [1] (at 50.0 µM); 32% (inactive) in experiment [2] (setting [7]); 99% (active) in experiment [2] (setting [8]); 93% (active) in experiment [2] (at 50.0 µM). The growth inhibition in experiment [3] (setting [7]) was 27% (inactive); in experiment [3] (setting [8]), 99% (active); in experiment [3] (at 50.0 µM) it was 93.1% (active); in experiment [4] (setting [7]), 19% (inactive); in experiment [4] (setting [8]), 79% (active); in experiment [4] (at 50.0 µM), 60.5% (inactive). Besides, the growth inhibition is 5% (inactive) in experiment [5] (setting [7]); 97% (active) in experiment [5] (setting [8]); 92.5% (active) in experiment [5] (at 50.0 µM); 23% (inactive) in experiment [6] (setting [7]); 98% (active) in experiment [6] (setting [8]); 89.2% (active) in experiment [6] (at 50.0 µM).
In the case of `NC(=O)N/N=C/c1ccc([N+](=O)[O-])o1`, the growth inhibition in experiment [1] (setting [7]) is 2% (inactive); in experiment [1] (setting [8]), 73% (active); in experiment [1] (at 50.0 µM), 32% (inactive) and 46.6% (inactive); in experiment [2] (setting [7]) it was 2% (inactive); in experiment [2] (setting [8]), 26% (inactive); in experiment [2] (at 50.0 µM) it was 13.8% (inactive) and 8.3% (inactive). Further, the growth inhibition in experiment [3] (setting [7]) was 4% (inactive); in experiment [3] (setting [8]), 34% (inactive); in experiment [3] (at 50.0 µM), 56.4% (inactive) and 48% (inactive); in experiment [4] (setting [7]), 0% (inactive); in experiment [4] (setting [8]), 16% (inactive); in experiment [4] (at 50.0 µM), 10.1% (inactive) and 26.1% (inactive). The growth inhibition in experiment [5] (setting [7]) is -3% (inactive); in experiment [5] (setting [8]) it was 22% (inactive); in experiment [5] (at 50.0 µM), 10.6% (inactive) and 51.8% (inactive); in experiment [6] (setting [7]), 5% (inactive); in experiment [6] (setting [8]), 50% (inactive); in experiment [6] (at 50.0 µM) it was 47.3% (inactive) and 71.3% (active).
With `CC(=O)/C(=C\c1ccc(Cl)c(Cl)c1)C(=O)CCN(C)C`, the growth inhibition was 13% (inactive) and 6% (inactive) in experiment [1] (setting [7]); 42% (inactive) and 30% (inactive) in experiment [1] (setting [8]); 49.2% (inactive) and 56% (inactive) in experiment [1] (at 50.0 µM); 13% (inactive) and -8% (inactive) in experiment [2] (setting [7]); 43% (inactive) and 26% (inactive) in experiment [2] (setting [8]); 78.2% (active) and 42.8% (inactive) in experiment [2] (at 50.0 µM). Besides, the growth inhibition in experiment [3] (setting [7]) was 22% (inactive) and 9% (inactive); in experiment [3] (setting [8]), 45% (inactive) and 50% (inactive); in experiment [3] (at 50.0 µM), 58.6% (inactive) and 63.7% (inactive); in experiment [4] (setting [7]), 19% (inactive) and 16% (inactive); in experiment [4] (setting [8]) it was 17% (inactive) and 21% (inactive); in experiment [4] (at 50.0 µM), 18.8% (inactive) and 41.1% (inactive). Also, the growth inhibition in experiment [5] (setting [7]) was 5% (inactive) and 18% (inactive); in experiment [5] (setting [8]), 41% (inactive) and 42% (inactive); in experiment [5] (at 50.0 µM), 58% (inactive) and 58.1% (inactive); in experiment [6] (setting [7]) it was 20% (inactive) and 8% (inactive); in experiment [6] (setting [8]), 50% (inactive) and 49% (inactive); in experiment [6] (at 50.0 µM), 74.2% (active) and 72.2% (active).
On to `COC(=O)C#CC(=O)OC`, for which the growth inhibition in experiment [1] (setting [7]) is 14% (inactive); in experiment [1] (setting [8]), 96% (active); in experiment [1] (at 50.0 µM) it was 32% (inactive) and -2.9% (inactive); in experiment [2] (setting [7]), 14% (inactive); in experiment [2] (setting [8]), 99% (active); in experiment [2] (at 50.0 µM), 9.8% (inactive) and 77.9% (active). Also, the growth inhibition in experiment [3] (setting [7]) was -15% (inactive); in experiment [3] (setting [8]) it was 84% (active); in experiment [3] (at 50.0 µM), 7.05% (inactive) and 45% (inactive); in experiment [4] (setting [7]), 21% (inactive); in experiment [4] (setting [8]), 96% (active); in experiment [4] (at 50.0 µM), 17.9% (inactive) and 9.6% (inactive). In addition, the growth inhibition is -18% (inactive) in experiment [5] (setting [7]); 99% (active) in experiment [5] (setting [8]); 0.8% (inactive) and 74% (active) in experiment [5] (at 50.0 µM); -2% (inactive) in experiment [6] (setting [7]); 98% (active) in experiment [6] (setting [8]); 21.8% (inactive) and 49.8% (inactive) in experiment [6] (at 50.0 µM).
In the case of `O=C(NC(C(=O)O)c1ccccc1)OCc1ccccc1` (stereo unspecified), the growth inhibition was -3% (inactive) in experiment [1] (setting [7]); -3% (inactive) in experiment [1] (setting [8]); -3% (inactive) and -15.4% (inactive) and 0.9% (inactive) in experiment [1] (at 50.0 µM); 1% (inactive) in experiment [2] (setting [7]); 0% (inactive) in experiment [2] (setting [8]); -28.1% (inactive) and -22.8% (inactive) and 0.9% (inactive) in experiment [2] (at 50.0 µM). Moreover, the growth inhibition is -1% (inactive) in experiment [3] (setting [7]); -2% (inactive) in experiment [3] (setting [8]); -23.6% (inactive) and -3.2% (inactive) in experiment [3] (at 50.0 µM); 1% (inactive) in experiment [4] (setting [7]); -2% (inactive) in experiment [4] (setting [8]); -12.2% (inactive) and 88% (active) in experiment [4] (at 50.0 µM). Moreover, the growth inhibition in experiment [5] (setting [7]) was -1% (inactive); in experiment [5] (setting [8]), -2% (inactive); in experiment [5] (at 50.0 µM) it was -8.4% (inactive) and 21.4% (inactive); in experiment [6] (setting [7]), 3% (inactive); in experiment [6] (setting [8]), -1% (inactive); in experiment [6] (at 50.0 µM), -7.9% (inactive) and 2.55% (inactive) and 48.3% (inactive).
